Compound activity deposited in PubChem BioAssay by several laboratories.
Shown are actives, neighbours in structure and some others; about 1.1% of the full set was active somewhere.
IDE inh: inhibitors of human insulin-degrading enzyme in cells. P14735. HEK cells, FAbetaB cleavage, fluorescence polarization. inhibition, % at 5.59 µM. 0.41% of 320,000 active. AID 434962;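 active means percent inhibition above the average of all tested compounds plus 3 SD, set per screening campaign, cut at about 16% in these data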;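 further: IDE supplied by intact live HEK cells; FP after avidin binding of uncleaved biotin substrate so inhibition keeps polarization high; 0% = DMSO wells and 100% = 60 µM reference IDE inhibitor Ii1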
LANA-H2B inh: blocks KSHV LANA binding to histone H2A/H2B. cell-free LANA-H2A/H2B peptide, fluorescence polarization. inhibition, % (concentration not given with the values). 0.6% of 320,000 active. AID 2629; in the data active means inhibition mostly above about 10%, no sharp cut-off; inactive means mostly below about 6.7%
HDAC3 inh: inhibitors of human histone deacetylase 3 | O15379 | recombinant HDAC3, fluorogenic peptide/trypsin coupled, fluorescence | inhibition, % at 8.3 µM | 0.15% of 320,000 active | AID 2718; in the data active means inhibition above about 26%, passing the limit was not always enough; inconclusive means no clear call, values can overlap the other calls
Target sequence (O15379 whole entry, looked up): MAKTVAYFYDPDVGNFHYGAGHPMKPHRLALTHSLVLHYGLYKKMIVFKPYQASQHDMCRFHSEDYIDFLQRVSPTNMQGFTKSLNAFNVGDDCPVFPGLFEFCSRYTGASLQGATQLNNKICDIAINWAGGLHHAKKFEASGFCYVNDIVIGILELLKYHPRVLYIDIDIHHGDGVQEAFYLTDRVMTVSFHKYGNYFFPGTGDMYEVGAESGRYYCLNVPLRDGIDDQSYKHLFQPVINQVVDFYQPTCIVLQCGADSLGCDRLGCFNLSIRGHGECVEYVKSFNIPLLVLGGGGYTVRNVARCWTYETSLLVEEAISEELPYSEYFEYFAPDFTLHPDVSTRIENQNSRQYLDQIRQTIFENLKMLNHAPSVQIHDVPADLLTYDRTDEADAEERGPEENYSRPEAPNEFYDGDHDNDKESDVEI
IDE cell activ: activators of human insulin-degrading enzyme in cells; HEK cells, FAbeta-B cleavage, fluorescence polarization; 0% vehicle, 100% cell-free pure enzyme wells; activation, % at 5.96 µM; AID 493087; 0.073% of 340,000 active; P14735;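 active means activation above the mean of all tested compounds plus 3 SD, set per screening campaign, cut at about 17% in these data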
IDE inh confirm: cellular human IDE inhibition, confirmation; HEK cells, FAbetaB cleavage, fluorescence polarization; inhibition, % at 5.59 µM; 51% of 1,200 active; shares compounds with IDE inh; AID 435028;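 active means mean inhibition across triplicate wells above the cutoff set by the earlier primary insulin-degrading enzyme screen, cut at about 16% in these data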;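 further: 0% = DMSO wells and 100% = 60 µM reference IDE inhibitor Ii1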
HEK cytotox: kills HEK cells in IDE inhibitor counter-screen. HEK293 cytotoxicity, ATP luminescence. inhibition, % at 5.59 µM. 28% of 1,200 active. shares compounds with IDE inh; in the data active means inhibition above about 22%;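 further: 0% = vehicle wells and 100% = reference cytotoxic drug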
FP fluor counter: fluorescence interference counter-screen for IDE inhibitors | IC50, µM | 30 tested, under 10 active | FP counterscreen for fluorescent artifacts, IDE probe project | shares compounds with IDE inh; call rule not given here
* = called active by the depositor; u = inconclusive; x = no result given.

SMILES | IDE inh | LANA-H2B inh | HDAC3 inh | IDE cell activ | IDE inh confirm | HEK cytotox | others
CN(C)c1nc(SCC(=O)Nc2ccccc2)nc(N2CCOCC2)n1 | 20* | -2 | 0 | -13 | 16 | 8
O=c1c2ccccc2sn1-c1cc(S(=O)(=O)N2CCOCC2)ccc1N1CCOCC1 | 59* | 4 | 18 | -32 | 59* | 17 | FP fluor counter=>55
O=c1cc(COc2ccc(Cl)c(Cl)c2)nc2sccn12 | -1 | -1 | -3 | 1 | x | x
CC1=CC(C)(C)Nc2ccc(OC(=O)CN3C(=O)c4ccccc4C3=O)cc21 | 19* | -1 | 11 | -3 | 41* | 123*
CCc1ccccc1NC(=O)CCc1c(C)nn(-c2ccc(N3CCOCC3)nn2)c1C | 6 | 1 | -6 | -2 | x | x
COc1ccc2[nH]c3c(N4CC(C)OC(C)C4)ncnc3c2c1 (stereo not drawn) | 17* | 3 | -10 | x | 7 | 11
CC1=NN(c2ccc(C)cc2)C(=O)/C1=C\C=C\c1ccccc1 | 0 | 0 | 4 | 2 | x | x
COCCNc1ncnc2c1[nH]c1ccccc12 | 18* | 5 | x | -13 | 6 | 18
O=[N+]([O-])c1ccc(C2=NN(c3ccccc3)C(c3ccco3)C2)cc1 (stereo not drawn) | x | x | x | 0 | x | x
CCCCn1nnc(NC(=O)c2ccc(-c3ccccc3)cc2)n1 | 18* | -3 | 4 | -12 | 7 | 55*
NNC(=O)/C(=C\c1ccc(Br)cc1)NC(=O)c1cccs1 | 17* | 1 | -4 | 8 | 7 | 8
Cc1ccc(N2CC(C(=O)N3CCC(C(=O)Nc4ccc(Br)cc4)CC3)CC2=O)cc1 (stereo not drawn) | 17* | 1 | 2 | -7 | 7 | 12
CN(C)c1nc(SCC(=O)Nc2ccc(Cl)c(Cl)c2)nc(N2CCOCC2)n1 | 23* | 6 | -8 | -56 | 9 | 27*
CCCN1CCc2c(sc(NC(=O)c3ccc(S(=O)(=O)N(C)c4ccccc4)cc3)c2C(N)=O)C1 | 16* | 1 | -4 | -8 | 11 | 26*
COc1cc(/C=C(\C#N)C(=O)NCc2cccs2)ccc1O | 34* | 3 | 14 | -41 | 45* | 9
C=CCN=C1N[C@@H](c2cccc(C(F)(F)F)c2)C(C(=O)OC)=C(C)N1CC | 1 | 5 | 1 | 1 | x | x
CC(C)(C)C1CCC2(CC1)C(C#N)=C(SCC(=O)Nc1ccccc1)NC(=O)C2C#N (stereo not drawn) | 5 | 3 | 4 | 6 | x | x
O=C(CC1SC(N2CCOCC2)=NC1=O)Nc1cccc(C(F)(F)F)c1 (stereo not drawn) | -4 | -4 | -11 | 3 | x | x
Cc1cccc(/C=C\c2nc3ccccc3c(=O)[nH]2)c1 | 6 | -6 | 2 | -3 | x | x
O=C(c1ccc2ncsc2c1)N1CCN(c2nc3ccccc3s2)CC1 | 25* | 0 | -16 | -18 | 13 | 42*
O=C(CN1CCN(Cc2ccccc2Cl)CC1)N/N=C/c1ccco1 | 3 | -3 | 10 | 1 | x | x
Cc1nn(C)c(C)c1NC(=O)CN1CCC(O)(c2ccc3c(c2)OCO3)CC1 | 2 | -4 | 3 | -1 | x | x
Cc1cc(C)c2c(=O)n(CC(=O)NC3CCCC3)sc2n1 | 27* | 0 | 4 | -50 | 2 | 80*
Nc1nnnn1/N=C/c1cc(Cl)cc(Cl)c1O | 19* | 2 | u | -36 | 43* | 8
Cc1cc(C)c2c(N)c(C(=O)N3CCc4ccccc4C3)sc2n1 | 6 | -4 | 10 | -2 | x | x
SMILES | IDE inh | LANA-H2B inh | HDAC3 inh | IDE cell activ | IDE inh confirm | HEK cytotox | others
COc1ccc(CC2=CC(=O)c3ccccc3C2=O)cc1 | 46* | -1 | 10 | -28 | 35* | 68*
O=C(Nc1cccc(C(=O)N2CCCC2)c1)C1CCCCC1 | x | x | x | 3 | x | x
Cc1ccc(S(=O)(=O)N2CCN(C(=O)COC(=O)/C=C/c3ccccc3[N+](=O)[O-])CC2)c(C)c1 | 5 | 2 | 4 | -3 | x | x
CS(=O)(=O)Nc1ccccc1C(=O)NCCSc1ccccc1 | -1 | -3 | -14 | 7 | x | x
CN(CC(=O)Nc1ccccc1Br)C(=O)c1ccccc1-c1nc2ccccc2s1 | -2 | -4 | -1 | 6 | x | x
COc1ccccc1N1CCN(c2ccc3cc(S(=O)(=O)N4CCCCC4)ccc3n2)CC1 | 5 | -4 | 1 | -3 | x | x
CCOC(=O)CN(C(=O)CNC(=O)c1ccco1)C(C(=O)NC1CCCCC1)c1cccnc1 (stereo not drawn) | 0 | -3 | 1 | 4 | x | x
CC(C)C(=O)N(c1ccc2oc(=O)sc2c1)S(=O)(=O)c1ccccc1 | 25* | 3 | 1 | -22 | 3 | 8
CN1C(=O)/C(=C\C=C2/CCCN2C)N(C)C1=S | 0 | 6 | 9 | -6 | x | x
O=S(=O)(/N=C(/Nc1ccc(F)cc1F)c1ccccc1)c1ccc(Br)cc1 | -2 | -2 | -1 | x | x | x
O=C1CSC(=S)N1CC1CCCO1 (stereo not drawn) | 18* | 3 | 1 | -9 | 14 | 11
CC(=O)N1c2ccc(S(=O)(=O)N3CCC(C(=O)N4CCN(c5ccc(Cl)cc5)CC4)CC3)cc2CC1C (stereo not drawn) | 20* | -1 | 3 | -22 | 10 | 38*
CC(=O)NS(=O)(=O)c1ccc(NC(=S)NC(=O)C(C)C)cc1 | 0 | x | x | -3 | x | x
COc1ccc(Cl)cc1C(=O)Nc1cccc(-c2ccc3nncn3n2)c1 | 17* | 2 | 5 | -6 | -1 | 22*
Cc1ccc(C)c(N2C(=N)S/C(=C\c3ccc(-c4ccccc4C(=O)O)o3)C2=O)c1 | 32* | 1 | 12 | -13 | 17* | 4 | FP fluor counter=>55
Nc1cc(N)nc(SCCOc2ccccc2)n1 | -1 | 3 | 6 | 23* | x | x
Cc1ccc(Cl)cc1N1CCN(C(=O)c2ccc3nc[nH]c3c2)CC1 | 19* | -8 | 13 | -19 | 3 | 14
COc1ccc(/C(N)=N/OC(=O)N2CCOCC2)cc1 | -1 | 14* | 0 | 2 | x | x
CCCCOC(=O)Nc1cc(Cl)ccc1C | 11 | -9 | 1 | -4 | x | x
O=C(CN1C(=O)COc2ccc(S(=O)(=O)N3CCCC3)cc21)NCc1ccccn1 | 1 | 1 | 0 | 19* | x | x
CCCc1cc(=O)oc2cc(OCC(=O)N3C[C@H]4C[C@@H](C3)c3cccc(=O)n3C4)c(Cl)cc12 | 0 | -4 | 1 | 3 | x | x
CCCC1=C([O-])C2N=CC=CC2=[N+](c2ccccn2)C1=O (stereo not drawn) | 1 | 9 | 6 | 3 | x | x
N#Cc1ccc(CSc2nnc(-c3cccnc3)n2-c2ccccc2)cc1 | 19* | -2 | 0 | -27 | 11 | 28*
